# Measurements taken from ChEMBL document CHEMBL3988442, “University of Dundee, Small-Polar-MMV Screening Library” (2021).
# The whole screen tested about 53,000 compounds, of which about 900 (1.7%) showed an effect of 50% or more. What follows is part of a selection rich in strong results, with near analogues and random picks from the rest.
# System: Mycobacterium tuberculosis
# Assay: Cornell - Phenotypic assay to identify agents that inhibit growth of Mycobacterium tuberculosis
# Format: functional
# Set-up: scale not given: direction of the effect not stated beside the values
# Conditions: 10 mM as filed; unlikely as a test dose
row,SMILES,Percent Effect [%]
1,Cc1ccc(-c2cc(N)c(=O)n(CC(=O)NCC3CCCCC3)n2)s1,31.53
2,CCOCc1cccc(NC(=O)C2COCCO2)c1 (stereo unspecified),-0.8336
3,CCC(Nc1nc(C(C)C)nc2c1cnn2C)c1ccncc1 (stereo unspecified),25.2
4,CN(C)CCN1C(=O)CCC12CCCN(C(=O)c1cccnc1)CC2.O=C(O)C(F)(F)F.O=C(O)C(F)(F)F (stereo unspecified),28.27
5,Cc1cc(-c2cnc(NCc3ccccn3)nc2C(C)C)on1,76.78
6,CCCn1cc(-c2cc(-c3ccoc3)c(C#N)c(N)n2)c(C)n1,46
7,Cc1cc(C)n(CC(=O)N2CCCCC2CCN(C)C)c(=O)n1 (stereo unspecified),19.58
8,Cc1c[nH]nc1C1CCCN1Cc1ccncc1 (stereo unspecified),14.55
9,Cc1ccc(NC(=O)Cn2cc(I)cn2)cc1,2.116
10,O=C(c1cc(COc2ccc3c(c2)OCO3)[nH]n1)N1CCCC(O)C1 (stereo unspecified),44.89
11,O=C(c1cc(C2CC2)on1)N1C[C@H]2CC[C@](O)(c3ccc(F)cc3)[C@H]2C1,6.085
12,CN(Cc1nc2ccccc2o1)CC1CCCN1c1cccnn1 (stereo unspecified),-25.78
13,O=C(COc1coc(CN2CCCCC2)cc1=O)c1ccc(Cl)cc1,53.44
14,O=C(NC1CC1)N1C[C@H]2CN(Cc3cccc(F)c3)C(=O)[C@H]2C1,-1.024
15,Cc1ccc(CN2CCc3onc(C(=O)Nc4cccnc4)c3C2)o1.O=C(O)C(F)(F)F.O=C(O)C(F)(F)F,61.31
16,C=Cn1ncc(CN2CCc3nc(-c4ccncc4)nc(O)c3C2)c1C,24.59
17,Cc1ccc([C@]2(O)CC[C@H]3CN(Cc4cccc(F)c4F)C[C@H]32)nc1.O=C(O)CC(O)(CC(=O)O)C(=O)O,-20.35
18,O=C(CC1CCCC1)N1CCOC(c2nc(-c3ncccn3)no2)C1 (stereo unspecified),12.79
19,Cc1cc(C)nc(N2CCC(c3cc(CCO)[nH]n3)C2)n1 (stereo unspecified),21.68
20,CCOCCN(C)C(c1cccnc1)c1ccc(F)cc1F (stereo unspecified),14
21,CN1CCC(N(C)C(=O)c2cnc3c(cnn3C3CCCC3)c2)CC1,15.63
22,COCCNC1(c2ccc(Cl)cc2)CCOCC1,-43.32
23,O=C(CC1CC1)N1CCC2(CC1)CN(Cc1cccnc1)C(=O)CO2.O=C(O)C(F)(F)F,2.615
24,O=C1C(CS(=O)(=O)Nc2ccc(Cl)cc2)=NC(=O)n2cccc21,11.65
25,Cc1ccc(C(=O)CC(SC2CCCCC2)C(=O)O)cc1 (stereo unspecified),44.78
26,Cc1ccc(Oc2c(F)cccc2OC[C@@H](N)CC(C)C)cc1,106.4

row,SMILES,Percent Effect [%]
1,Cc1cc(-c2cc(F)ccc2C(=O)O)nc(C2CCCN(C)C2)n1 (stereo unspecified),0.614
2,CN(C)[C@@H]1CCN(C(=O)c2cccn2C)[C@H]1Cc1cnn(C)c1.O=C(O)C(F)(F)F,-22.73
3,Cc1ccccc1CN1CCCC1c1cccc(Nc2nccs2)n1 (stereo unspecified),44.82
4,OCC1CN(Cc2nc(C(F)(F)F)cs2)c2ccccc2O1 (stereo unspecified),105.7
5,COCCN1C(=O)CC(N2CCN(c3ccc(OC)cc3)CC2)C1=O (stereo unspecified),55.38
6,COc1ccccc1C(O)CNCc1c(C(C)C)nn(C)c1N(C)C (stereo unspecified),50.62
7,Cc1nnc(N2CC[C@@H](OCC3CC3)[C@@H](Cc3ccccc3)C2)s1.O=C(O)C(F)(F)F,81.09
8,Cc1nn(C)cc1-c1cc(C(F)(F)F)n(CCCN)n1,-15.46
9,COC(=O)c1cc(C(=O)N2CCc3ccc(F)cc3C2C)ccn1 (stereo unspecified),5.538
10,Cc1cc(NC2CCN(c3ccc(F)cc3)CC2)n2nc(C)cc2n1,39.2
11,O=C(c1cc2cccc(F)c2[nH]1)N1C[C@@H](O)[C@H](N2CCCC2)C1,36.56
12,Cc1nnc(Nc2cccc(C3CCCN(Cc4ncc[nH]4)C3)n2)s1 (stereo unspecified),-14.35
13,CC(=O)NCC(=O)N1Cc2nccn2CC(Cn2cccn2)C1 (stereo unspecified),8.126
14,CCOc1ccc(S(=O)(=O)NC(=O)c2c(C)noc2C(C)C)cc1,49.48
15,Cc1cc(C)n(CC2CCCN2CCCc2nc3ccccc3o2)n1 (stereo unspecified),14.18
16,CCCNC(=O)c1cc(-c2ccn(C(C)C)n2)n2ccccc12,54.8
17,N#Cc1ccc(C(=O)O)nc1/C=C/c1cccc(Cl)c1,-13.81
18,Cc1cc(NC(=O)N2CCOC(C(N)=O)C2)ccc1Br (stereo unspecified),15.45
19,Cc1nccn1-c1ccc(=O)n(CCNC(=O)Cc2ccccc2)n1,4.846
20,CC(C)CNc1cc(-c2c[nH]nc2C2CCN(C(=O)C3CC3)C2)ccn1 (stereo unspecified),30.66
21,CN1CCN(C(=O)c2nnc3ccc(Cl)cc3n2)CC1,64.7
22,Cc1nc(C)c(C(=O)N2CCCC2c2nnc3n2CCCCC3)s1 (stereo unspecified),13.16
23,CCOc1ncccc1CNCc1c(C)nn(C)c1N(C)C,-13.13
24,CCCc1nc(N2CCCCCC2)c2c(n1)c(C)nn2CC,68.4
25,C1CN(Cc2noc(C3CC3)n2)CCN(Cc2nnc(C3CC3)o2)C1,-22.59
